# From the supplement of paper PMC10503962
# Test system: Trichuris muris adult worms
# Assay: mean motility score (Paragon pixel variance) of adult worms (arbitrary units); higher = more motile worms, i.e. less anthelmintic effect; extreme values may be limits of the assay
# Conditions: 100 µM; 24 h
# Method: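 Primary ex vivo screen of 409 approved drugs against adult Trichuris muris worms: one worm per well in RPMI-1640 with penicillin/streptomycin, 100 µM drug in 1% DMSO, 37 °C, 5% CO2 for 24 h. Motility was recorded with INVAPP (200-frame movies) and scored with the Paragon pixel-variance algorithm. Values are means of triplicate wells run on three occasions; levamisole was the positive control and DMSO the negative control.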
row,SMILES,mean motility score
1,Cc1cc(C(C)(C)C)cc(C)c1C=C1NCCN1 [xylometazoline],3760
2,CC[C@H](Nc1ncnc2[nH]cnc12)c1nc2cccc(F)c2c(=O)n1-c1ccccc1 [idelalisib],3590
3,Cc1cc(Nc2ncc(Cl)c(Nc3ccccc3S(=O)(=O)C(C)C)n2)c(OC(C)C)cc1C1CCNCC1 [ceritinib],1.33
4,O=C(c1ccc(F)cc1)C1CCN(CCn2c(=O)[nH]c3ccccc3c2=O)CC1 [ketanserin],3020
5,N[C@@H](CCC(=O)O)C(=O)O [L-glutamate],3930
6,Cn1cnc2c1c(=O)[nH]c(=O)n2C [theobromine],859
7,CCn1nc(C(=O)O)c(=O)c2cc3c(cc21)OCO3 [cinoxacin],1110
8,CC[N+](CC)(CC)CCOc1cccc(OCC[N+](CC)(CC)CC)c1OCC[N+](CC)(CC)CC.[I-].[I-].[I-] [gallamine triethiodide],4310
9,Cc1cccc(N(C)C(=S)Oc2ccc3ccccc3c2)c1 [tolnaftate],2620
10,O=C1O[C@H](CO)[C@@H](O)[C@H](O)[C@H]1O [gluconolactone],2100
11,N=C(N)NCCC[C@H](N)C(=O)O [arginine],2980
12,O=C(COc1ccc(Cl)cc1)N1CCN(Cc2ccc3c(c2)OCO3)CC1 [fipexide],241
13,CN/C(=N/CCSCc1nc[nH]c1C)NC#N [cimetidine],2750
14,CC(=O)O[C@]1(C(C)=O)CC[C@H]2[C@@H]3C=C(Cl)C4=CC(=O)CC[C@]4(C)[C@H]3CC[C@@]21C [chlormadinone acetate],2750
15,NS(=O)(=O)c1cc2c(cc1Cl)NCNS2(=O)=O [hydrochlorothiazide],3580
16,CCCN1CCCC[C@H]1C(=O)Nc1c(C)cccc1C [ropivacaine],2600
17,CNCCC=C1c2ccccc2CCc2ccccc21 [nortriptyline],911
18,C[C@@](Cc1ccc(O)c(O)c1)(NN)C(=O)O [S-carbidopa],3900
19,CC(C)(C)NC(=O)[C@H]1CC[C@H]2[C@@H]3CC[C@H]4NC(=O)C=C[C@]4(C)[C@H]3CC[C@]12C [finasteride],2080
20,CCOC(=O)N1CCC(=C2c3ccc(Cl)cc3CCc3cccnc32)CC1.Cl [loratadine hydrochloride],0

row,SMILES,mean motility score
1,CCO[C@@H](Cc1ccc(OCCc2ccc(OS(C)(=O)=O)cc2)cc1)C(=O)O [tesaglitazar],3880
2,NCCS [cysteamine],2360
3,COc1ccccc1OCCNCC(O)COc1cccc2[nH]c3ccccc3c12 (stereo not given) [carvedilol],35.7
4,Nc1ncnc2c1ncn2[C@@H]1O[C@H](CO)[C@@H](O)[C@H]1O [adenosine],3520
5,CCOC(=O)[C@H](CCc1ccccc1)N[C@@H](C)C(=O)N1Cc2ccccc2C[C@H]1C(=O)O.Cl [quinapril hydrochloride],4700
6,C[C@@H](C(=O)O)c1ccc(-c2ccccc2)c(F)c1 [tarenflurbil],2130
7,CC(CCc1ccc(O)cc1)NCCc1ccc(O)c(O)c1 (stereo not given) [dobutamine],2870
8,CCC(C)n1ncn(-c2ccc(N3CCN(c4ccc(OC[C@H]5CO[C@](Cn6cncn6)(c6ccc(Cl)cc6Cl)O5)cc4)CC3)cc2)c1=O (stereo not given in full) [itraconazole],1700
9,CC(=O)OCC(=O)[C@@]1(O)CC[C@H]2[C@@H]3CCC4=CC(=O)CC[C@]4(C)[C@H]3[C@@H](O)C[C@@]21C [hydrocortisone acetate],3080
10,CCCNC(=O)NS(=O)(=O)c1ccc(Cl)cc1 [chlorpropamide],2860
11,CC1(C)[C@@H](O[C@H]2O[C@H](C(=O)O)[C@@H](O)[C@H](O)[C@H]2O[C@@H]2O[C@H](C(=O)O)[C@@H](O)[C@H](O)[C@H]2O)CC[C@]2(C)[C@H]3C(=O)C=C4[C@@H]5C[C@@](C)(C(=O)O)CC[C@]5(C)CC[C@@]4(C)[C@]3(C)CC[C@@H]12 [glycyrrhizin],1890
12,CC(C)NCC(O)COc1cccc2[nH]ccc12 (stereo not given) [pindolol],4670
13,Cc1c(N(C)C)c(=O)n(-c2ccccc2)n1C [aminopyrine],2250
14,CCN(CC)CCNC(=O)c1c(C)[nH]c(/C=C2\C(=O)Nc3ccc(F)cc32)c1C [sunitinib],531
15,COC(=O)[C@H](c1ccccc1Cl)N1CCc2sccc2C1 [clopidogrel],2110
16,CCN1CCCC1CNC(=O)c1cc(S(N)(=O)=O)ccc1OC (stereo not given) [sulpiride],2290
17,COc1c2occc2cc2ccc(=O)oc12 [methoxsalen],4190
18,CC1(C)O[C@@H]2C[C@H]3[C@@H]4C[C@H](F)C5=CC(=O)C=C[C@]5(C)[C@@]4(F)[C@@H](O)C[C@]3(C)[C@]2(C(=O)CO)O1 [fluocinolone acetonide],2800
19,Cc1nc2ccc(CN(C)c3ccc(C(=O)N[C@@H](CCC(=O)O)C(=O)O)s3)cc2c(=O)[nH]1 [raltitrexed],3030
20,O=C1NC(=O)C(c2ccccc2)(c2ccccc2)N1 [phenytoin],2510
